Source: PubChem BioAssay AID1159580 (chemical genetic matrix, 2015)
In all, about 5,500 compounds went through this assay and about 2,000 (36%) were called active. Roughly 18% stayed inconclusive and do not appear here. No stated cut-off is given here; in the data, active means normalized growth mostly below about 0.91 (no sharp cut-off); inconclusive means no clear call, values can overlap the other calls; inactive means mostly above about 0.92. This is one part of the list.

Assay: chemical genetic growth profiling, strain panel (AID 1159580);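 further: tested at 20 µM; growth read once vehicle control cultures reached saturation at 30 °C; 1 = growth at the plate median or of vehicle wells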
Conditions: S. cerevisiae deletion strains, growth OD

Measured: normalized growth

C=Cc1c2[nH]c(c1C)Cc1[nH]c(c(C)c1C=C)C=C1N=C(C=c3[nH]c(c(C)c3CCC(=O)O)=C2)C(CCC(=O)O)=C1C
inactive: locus YAL013W, strain DEP1, stronger effect = lower value 0.99 | locus YAL040C, strain CLN3, stronger effect = lower value 0.989 | locus YCL061C, strain MRC1 (second series), stronger effect = lower value 1.01 | locus YDR363W, strain ESC2, stronger effect = lower value 1.05 | locus YER002W, strain NOP16, stronger effect = lower value 0.987 | locus YGR078C, strain PAC10, stronger effect = lower value 1.01 | locus YJR075W, strain HOC1, stronger effect = lower value 1.01 | locus YMR307W, strain GAS1, stronger effect = lower value 1.01 | locus YNL153C, strain GIM3, stronger effect = lower value 0.799 | locus YNL175C, strain NOP13, stronger effect = lower value 0.993 | locus YNL197C, strain WHI3, stronger effect = lower value 0.972 | locus YNL224C, strain SQS1, stronger effect = lower value 1.01 | locus YOR083W, strain WHI5 (second series), stronger effect = lower value 1.01
